# Measured values taken from PubChem BioAssay AID504592 (Broad Institute, 2011).
# The campaign covered roughly 1,100 compounds. About 540 (49%) were called active. About 5% were inconclusive and are not listed. Cut-off read from the data, not from the text of the source: active = inhibition above about 54%; inconclusive = no clear call, values can overlap the other calls; inactive = below that. So high a share suggests a set chosen from earlier hits. A selection follows.
# Assay: prion 5' UTR mRNA inhibition, cherry-pick retest (AID 504592)
# Details: cell-based prion protein 5' UTR reporter, plate reader; at 2.5 µM; hits give high values
row,Compound,inhibition
1,OCC1(Cc2ccccc2)CCN(Cc2cc3ccccc3o2)CC1,-6.23% (inactive)
2,O=C(NNC(=O)c1ccccc1O)c1ccccc1O,62.2% (active)
3,COc1ccc(C2=Nn3c(nnc3-c3ccccc3OC)SC2)cc1OC1CCCC1,79.2% (active)
4,C=CCn1c(C)cc(C2=NNC(=NCC)SC2)c1C,95.3% (active)
5,C/C(=N\NC(=O)c1cc2c(s1)CCC(C)C2)c1cccnc1 (stereo unspecified),-16.9% (inactive)
6,Cc1ccc2nc(-c3ccc(Br)cc3)cn2c1,40% (inactive)
7,O=C(Nc1ccc2c(c1)OCCO2)C1CCCC1,33.2% (inactive)
8,O=C1/C(=C\c2ccc([N+](=O)[O-])cc2)CS(=O)(=O)C/C1=C/c1ccc([N+](=O)[O-])cc1,85.3% (active)
9,CC(C)(C)C1CCc2c(sc3nc(SCC(N)=O)nc(N)c23)C1 (stereo unspecified),-25.3% (inactive)
10,CCC(C)(O)C(=O)OC1C(=O)OC2CC3C(C)=CC(=O)C(O)C3(C)C3C4(O)OCC23C1C(C)C4O (stereo unspecified),83% (active)
11,CCOc1cc(NS(=O)(=O)c2ccc(OC)cc2)c(OCC)cc1NC(C)=O,-19.5% (inactive)
12,O=C(CN1C(=O)c2ccccc2S1(=O)=O)N1CCc2ccccc21,80% (active)
13,CCC(C)Cn1c(O)cc2nn(-c3nc4ccccc4s3)c(=O)c-2c1C (stereo unspecified),89.8% (active)
14,CC(C)(C)c1ccc(Oc2ccc(N)cc2)cc1,85.6% (active)
15,COc1ccc(C(=O)Nc2ccccc2C(=O)N/N=C/c2ccc(O)c(OC)c2)cc1,71.2% (active)
16,CCn1c(=O)c(=O)[nH]c2c(=O)oc3ccc(S(=O)(=O)Nc4ccc(OC)cc4)cc3c21,-6.15% (inactive)
17,COc1cc(OC)cc(C(=O)N[C@H](C(=O)Nc2nc3ccccc3[nH]2)C(C)C)c1,44.9% (inactive)
18,Cc1ccc(CCC(=O)Nc2ncc(Cc3cc(Cl)ccc3Cl)s2)o1,89.3% (active)
19,Cc1cc(NC(=O)/C=C/C(=O)N(CC(=O)NC2CCCC2)c2ccc(F)cc2)no1,15.5% (inactive)
20,COc1cccc2c1C(=O)c1c(O)c3c(c(O)c1C2=O)CC(O)(C(C)=NNC(=O)c1ccc(Cl)c(Cl)c1)CC3OC1CC(N)C(O)C(C)O1 (stereo unspecified),82.4% (active)
21,NC(=O)c1ccc(NC(=O)COC(=O)c2ccc([N+](=O)[O-])cc2)cc1,91.9% (active)
22,O=C(C1=C[C@H](c2coc3ccccc3c2=O)C[C@H](OCc2ccc(CO)cc2)O1)N1CCN(Cc2ccccc2)CC1,-63.6% (inactive)
23,CC(=O)OC1C2(CC3N4C(=O)C5(CO)SSC4(CC31O)C(=O)N5C)OC(C)C(C)(C)C2=O (stereo unspecified),98.2% (active)
24,Cc1cc(Nc2ccccc2)n(C(=O)c2ccc(N)cc2)n1,12% (inactive)
25,CCCOC(=O)c1[nH]c2c(c1C)C(=O)CC(c1cccs1)C2 (stereo unspecified),88.2% (active)
26,O=c1oc2ccccc2cc1-c1cn(-c2ccccc2)c(=S)[nH]1,86.9% (active)

row,Compound,inhibition
1,Cc1ccc(/C=N/NC(=O)COc2ccccc2-c2ccccc2)cc1,87.8% (active)
2,Cc1ccc(-c2cn3cc(C)ccc3n2)cc1,89.9% (active)
3,Cc1ccc(S(=O)(=O)Nc2nc3ccccc3s2)cc1[N+](=O)[O-],79.1% (active)
4,C=CCOc1ccc(/C=C2\SC(=S)N(CCC(=O)O)C2=O)cc1,61.2% (active)
5,COc1ccc(OC)c(Cc2cnc3nc(N)nc(N)c3c2C)c1,-3.64% (inactive)
6,COc1ccccc1N1CCN(C(=O)c2cc(=O)c3cc(C)cc(C)c3o2)CC1,91.6% (active)
7,CN(c1ccc2nc3ccccc3c(=O)n2n1)C1CCCCC1,86.2% (active)
8,CCCCNS(=O)(=O)CCNCc1ccccc1OC,-14.3% (inactive)
9,Cc1ccc(-c2cccc([C@H]3[C@@H]4C=CC[C@@H](C)[C@@H]4C(=O)N3Cc3ccccc3)c2)cc1,-13.7% (inactive)
10,COc1cc([N+](=O)[O-])ccc1NC(=S)N1CCN(c2ccccn2)CC1,-10.7% (inactive)
11,O=C1[C@@H](c2ccccc2)[C@@H](c2ccccc2)N1c1cccnc1,-4.06% (inactive)
12,COc1cc(SC)ccc1C(=O)Nc1nc(C)cs1,79% (active)
13,CC1Cc2ccccc2N1C(=O)c1cc2sccc2n1Cc1ccccc1 (stereo unspecified),-33.3% (inactive)
14,CSc1nc(-c2ccccc2)nc(C(Cl)Cl)n1,89.8% (active)
15,COC1C(O)C(C)OC(OC2CCC3(C=O)C(CCC4C3CCC3(C)C(C5=CC(=O)OC5)CCC43O)C2)C1O (stereo unspecified),91.9% (active)
16,Clc1ccc2nc(-c3ccccc3)nc(C(Cl)Cl)c2c1,89.1% (active)
17,CN(CCO)c1ccc(/C=N/Nc2nncc3ccccc23)cc1,72.6% (active)
18,CN(NC(=O)c1ccccc1F)c1nc(C(F)(F)F)nc2ccccc12,86.4% (active)
19,COC(=O)Cc1[nH]n(-c2nc3ccccc3s2)c(=O)c1C(C)=Nc1ccc(OC)cc1,80.6% (active)
20,CC(=O)c1ccc(Oc2cc(C)nc(-n3nc(C)cc3C)n2)cc1,83.7% (active)
21,Nc1ccc(OCC(O)C[n+]2ccc(CCS(=O)(=O)[O-])cc2)cc1 (stereo unspecified),-71.6% (inactive)
22,CC12CCC3C(CCC4CC(=O)CCC43C)C1CC(=NO)C2=O (stereo unspecified),0.372% (inactive)
23,Oc1ccc(N2CCN(C(=S)NCc3ccccc3)CC2)cc1,-21.4% (inactive)
24,COc1ccc(C(=O)/C=C/Nc2ccccn2)cc1,73.9% (active)
25,O=C(CSc1ncnc2sccc12)N1CCN(C(=O)c2cccs2)CC1,9.5% (inactive)
